Results taken from ChEMBL document CHEMBL2218924, “A broad activity screen in support of a chemogenomic map for kinase signalling research and drug discovery” (Biochem J, 2013).

Tests used:
[1] = target: T1, Muscle, skeletal receptor tyrosine-protein kinase (Homo sapiens) (UniProt O15146); settings: at 1 µM
T1 sequence (whole entry): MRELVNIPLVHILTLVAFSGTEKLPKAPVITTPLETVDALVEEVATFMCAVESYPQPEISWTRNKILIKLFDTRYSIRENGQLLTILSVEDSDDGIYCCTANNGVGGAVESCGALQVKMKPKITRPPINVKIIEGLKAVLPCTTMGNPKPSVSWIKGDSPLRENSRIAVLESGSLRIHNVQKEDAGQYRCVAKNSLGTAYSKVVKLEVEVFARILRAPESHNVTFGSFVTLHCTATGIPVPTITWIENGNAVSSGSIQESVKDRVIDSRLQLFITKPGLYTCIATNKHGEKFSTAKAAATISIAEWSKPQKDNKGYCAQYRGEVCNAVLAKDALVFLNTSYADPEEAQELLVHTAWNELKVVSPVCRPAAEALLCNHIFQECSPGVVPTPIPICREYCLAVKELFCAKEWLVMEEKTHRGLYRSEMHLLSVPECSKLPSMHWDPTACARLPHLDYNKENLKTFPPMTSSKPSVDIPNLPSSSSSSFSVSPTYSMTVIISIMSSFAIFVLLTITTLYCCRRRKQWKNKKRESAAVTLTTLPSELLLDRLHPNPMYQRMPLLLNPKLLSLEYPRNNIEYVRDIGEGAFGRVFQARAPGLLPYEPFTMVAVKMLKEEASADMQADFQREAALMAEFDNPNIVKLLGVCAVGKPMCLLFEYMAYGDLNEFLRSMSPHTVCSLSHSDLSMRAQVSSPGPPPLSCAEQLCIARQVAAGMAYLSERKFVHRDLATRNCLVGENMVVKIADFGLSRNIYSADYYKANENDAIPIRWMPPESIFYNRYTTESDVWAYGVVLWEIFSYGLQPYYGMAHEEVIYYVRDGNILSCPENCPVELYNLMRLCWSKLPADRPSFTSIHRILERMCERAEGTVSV

[2] = target: T1, Muscle, skeletal receptor tyrosine-protein kinase (Homo sapiens); settings: at 10 µM
[3] = target: T2, Serine/threonine-protein kinase Nek11 (Homo sapiens) (UniProt Q8NG66); settings: at 1 µM
T2 sequence (whole entry): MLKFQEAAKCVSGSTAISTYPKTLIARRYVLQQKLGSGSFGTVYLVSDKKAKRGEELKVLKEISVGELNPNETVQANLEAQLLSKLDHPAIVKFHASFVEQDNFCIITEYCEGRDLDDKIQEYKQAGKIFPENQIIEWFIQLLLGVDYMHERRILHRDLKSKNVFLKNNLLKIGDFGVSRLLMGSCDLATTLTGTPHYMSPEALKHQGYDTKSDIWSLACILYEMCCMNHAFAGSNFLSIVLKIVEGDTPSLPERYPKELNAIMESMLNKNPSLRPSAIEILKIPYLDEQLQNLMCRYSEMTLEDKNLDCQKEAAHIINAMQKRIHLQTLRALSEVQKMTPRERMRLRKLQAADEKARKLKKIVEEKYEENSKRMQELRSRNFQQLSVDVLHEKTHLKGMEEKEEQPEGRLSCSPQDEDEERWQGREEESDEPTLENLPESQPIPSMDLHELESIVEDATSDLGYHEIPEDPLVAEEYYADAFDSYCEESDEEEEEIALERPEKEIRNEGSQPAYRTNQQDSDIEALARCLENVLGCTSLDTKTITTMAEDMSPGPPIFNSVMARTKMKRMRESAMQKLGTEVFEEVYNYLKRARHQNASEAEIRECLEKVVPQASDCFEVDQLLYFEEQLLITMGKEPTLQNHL

[4] = target: T2, Serine/threonine-protein kinase Nek11 (Homo sapiens); settings: at 10 µM
[5] = target: T3, Serine/threonine-protein kinase Nek2 (Homo sapiens) (UniProt P51955); settings: at 1 µM
T3 sequence (whole entry): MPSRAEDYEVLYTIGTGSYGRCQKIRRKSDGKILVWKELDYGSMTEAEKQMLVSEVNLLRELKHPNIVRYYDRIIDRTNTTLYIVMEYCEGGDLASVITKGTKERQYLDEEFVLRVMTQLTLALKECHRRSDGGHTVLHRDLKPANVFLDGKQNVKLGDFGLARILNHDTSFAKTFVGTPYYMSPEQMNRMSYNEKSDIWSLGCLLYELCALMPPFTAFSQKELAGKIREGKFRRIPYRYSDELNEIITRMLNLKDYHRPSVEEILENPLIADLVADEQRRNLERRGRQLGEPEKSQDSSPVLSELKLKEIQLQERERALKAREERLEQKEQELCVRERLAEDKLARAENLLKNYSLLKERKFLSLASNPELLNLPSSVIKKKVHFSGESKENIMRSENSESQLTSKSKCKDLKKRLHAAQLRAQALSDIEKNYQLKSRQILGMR

[6] = target: T3, Serine/threonine-protein kinase Nek2 (Homo sapiens); settings: at 10 µM
[7] = target: T4, Serine/threonine-protein kinase Nek3 (Homo sapiens) (UniProt P51956); settings: at 1 µM
T4 sequence (whole entry): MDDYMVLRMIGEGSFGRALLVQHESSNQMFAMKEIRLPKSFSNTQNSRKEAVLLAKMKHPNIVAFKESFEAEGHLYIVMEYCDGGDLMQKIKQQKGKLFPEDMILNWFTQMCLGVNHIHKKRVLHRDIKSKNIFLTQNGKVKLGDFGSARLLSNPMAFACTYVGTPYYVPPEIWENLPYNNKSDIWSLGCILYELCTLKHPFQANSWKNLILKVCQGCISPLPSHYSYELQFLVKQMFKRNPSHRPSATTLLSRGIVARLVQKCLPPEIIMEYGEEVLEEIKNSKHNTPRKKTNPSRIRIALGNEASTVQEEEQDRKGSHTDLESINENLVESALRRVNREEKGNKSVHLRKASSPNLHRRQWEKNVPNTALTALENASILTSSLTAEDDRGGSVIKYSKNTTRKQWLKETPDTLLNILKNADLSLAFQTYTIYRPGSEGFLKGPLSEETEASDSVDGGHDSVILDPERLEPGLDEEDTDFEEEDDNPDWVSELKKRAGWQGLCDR

[8] = target: T4, Serine/threonine-protein kinase Nek3 (Homo sapiens); settings: at 10 µM
[9] = target: Serine/threonine-protein kinase tousled-like 2 (Homo sapiens) (UniProt Q86UE8); settings: at 10 µM
Sequence of Serine/threonine-protein kinase tousled-like 2 (Homo sapiens) (Q86UE8 whole entry, looked up): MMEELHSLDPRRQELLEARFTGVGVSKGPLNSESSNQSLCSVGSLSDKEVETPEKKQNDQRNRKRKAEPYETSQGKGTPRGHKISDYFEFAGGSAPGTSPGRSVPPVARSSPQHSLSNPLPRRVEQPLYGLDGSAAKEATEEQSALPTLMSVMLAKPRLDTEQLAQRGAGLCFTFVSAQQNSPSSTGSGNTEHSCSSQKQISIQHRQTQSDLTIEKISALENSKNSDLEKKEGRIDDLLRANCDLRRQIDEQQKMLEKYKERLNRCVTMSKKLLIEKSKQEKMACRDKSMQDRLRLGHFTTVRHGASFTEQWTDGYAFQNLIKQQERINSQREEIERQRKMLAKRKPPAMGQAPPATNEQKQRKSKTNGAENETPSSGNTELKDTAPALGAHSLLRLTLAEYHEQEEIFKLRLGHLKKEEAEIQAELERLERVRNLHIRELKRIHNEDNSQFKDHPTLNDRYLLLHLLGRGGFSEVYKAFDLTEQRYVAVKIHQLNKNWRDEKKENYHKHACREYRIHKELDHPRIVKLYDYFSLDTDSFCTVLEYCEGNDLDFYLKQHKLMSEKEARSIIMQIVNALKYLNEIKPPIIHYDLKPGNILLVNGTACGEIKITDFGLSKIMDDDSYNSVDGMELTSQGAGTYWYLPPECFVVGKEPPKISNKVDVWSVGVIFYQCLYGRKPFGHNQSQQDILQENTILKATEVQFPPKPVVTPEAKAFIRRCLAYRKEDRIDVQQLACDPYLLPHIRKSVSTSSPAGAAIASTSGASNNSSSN

[10] = target: Serine/threonine-protein kinase tousled-like 2 (Homo sapiens) (UniProt Q86UE8); settings: at 1 µM

Structure (SMILES)	residual activity [1] [%]	residual activity [2] [%]	residual activity [3] [%]	residual activity [4] [%]	residual activity [5] [%]	residual activity [6] [%]	residual activity [7] [%]	residual activity [8] [%]	residual activity [9] [%]	residual activity [10] [%]
O=c1cc(N2CCNCC2)oc2c(-c3ccccc3)cccc12	92	78	104	105	84	92	101	76	91	
O=C1Cc2c([nH]c3ccc([N+](=O)[O-])cc23)-c2ccccc2N1	70	72	74	79						
O=C(c1cc2cc(O)ccc2[nH]1)c1cc2cc(O)ccc2[nH]1	43	4	54	38	77	73	111	72	32	81
CCN(CC)CCNC(=O)c1c(C)[nH]c(/C=C2\C(=O)Nc3ccc(Cl)cc32)c1C	3	0	80	31	67	18			14	69
c1ccc(-c2cnc(Nc3ccc(OCCN4CCCC4)cc3)s2)cc1	4	0	81	76			115	76	81	105
CC(C)(C)n1nc(Cc2cccc3ccccc23)c2c(N)ncnc21	121	76	91	82	78	97	108	105	97	104
Oc1cccc(-c2nc(N3CCOCC3)c3oc4ncccc4c3n2)c1			98	98			117	69	95	
O=c1c(-c2ccc(F)cc2)c(-c2ccncc2)[nH]n1-c1ccc(Cl)cc1			81	78						
O=C1NC(=O)C(c2c[nH]c3ccccc23)=C1c1c[nH]c2ccccc12		60	63	59					9	51
O=C1Cc2c([nH]c3ccc(Br)cc23)-c2ccccc2N1	42	3			95	80	81	72	78	89
COc1ccc(CNC(=O)Nc2ncc([N+](=O)[O-])s2)cc1	68	67	51	66					74	
CC(C)N(CCC(=O)c1ccc2ccccc2c1)Cc1ccccc1	87	79			81	88			80	86
O=C(c1ccccc1)c1ccc(N2CCOCC2)cc1O		86	89		90					
CN([C@@H](Cc1ccc(OS(=O)(=O)c2cccc3cnccc23)cc1)C(=O)N1CCN(c2ccccc2)CC1)S(=O)(=O)c1cccc2cnccc12	115						99	99		
CCOC(=O)c1c(C)[nH]c(/C=C2\C(=O)Nc3ccccc32)c1C			97	98					98	
COc1cc2c(cc1OC)-c1n[nH]c(Nc3cccc(F)c3)c1C2					82	80	114	100		
Nc1nccc(-c2c(-c3ccc(F)cc3)ncn2C2CCNCC2)n1			68	77						
CC(C)(C)c1nc2c3ccc(F)cc3c3c(=O)[nH]ccc3c2[nH]1			98	55		102				
COc1cc2ncnc(Nc3cccc(Cl)c3)c2cc1OC	121	101				111	111		101	119

Structure (SMILES)	residual activity [1] [%]	residual activity [2] [%]	residual activity [3] [%]	residual activity [4] [%]	residual activity [5] [%]	residual activity [6] [%]	residual activity [7] [%]	residual activity [8] [%]	residual activity [9] [%]	residual activity [10] [%]
O=S(=O)(c1cccc2cnccc12)N1CCCNCC1						100				
N#Cc1c(NC(=O)c2cccc3ccccc23)sc2c1CCCC2	96	78	82	72			76		96	100
N#C/C(=C\c1ccc(O)c(O)c1)C(=O)NCc1ccccc1			103	103					85	
Cc1cc(C)c(/C=C2\C(=O)Nc3ccccc32)[nH]1		12		98				106	62	105
O=C(Nc1nc2ccccc2n1CCN1CCOCC1)c1cccc([N+](=O)[O-])c1			84	74	75		106	85		
COc1ccc(COc2ccc(Cc3cnc(N)nc3N)cc2OC)cc1			110	115						
N#C/C(=C1/Nc2ccccc2S1)c1ccnc(NCCc2cccnc2)n1			45	6		82				
COc1cc2nccc(Oc3ccc(NC(=O)Nc4cc(C)on4)c(Cl)c3)c2cc1OC	17	3	77						100	104
NC(=O)c1ccc(-c2nc(-c3ccc4c(c3)OCCO4)c(-c3ccccn3)[nH]2)cc1			57	65	95	91	85	93	87	91
O=C1NC(=O)C(c2cn(CCCO)c3ncccc23)=C1c1cnccn1	81	84	72	82					82	98
Nc1nc(Nc2ccc(S(N)(=O)=O)cc2)nn1C(=O)c1c(F)cccc1F		20	56		96	70		71	17	68
O=C(O)/C=C/c1cc(Br)c(Br)c(Br)c1Br	106	98	85	54			81	108	93	101
O=C1NC(=O)C(c2cn(CCCn3ccnc3)c3ccccc23)=C1Nc1ccccc1	77	65	59	44			110	104	7	44
O=c1cc(N2CCOCC2)oc2c(-c3ccccc3)cccc12					81					
Fc1ccc(-c2nc3n(c2-c2ccncc2)CCS3)cc1			77	83						
Nc1ncnc2c1c(-c1ccc(Oc3ccccc3)cc1)cn2C1CCCC1	83	37	102		77	69	105	55	82	92
Nc1ncnc2[nH]nc(Nc3ccc(F)cc3)c12		76	57	42			82	81		105
Nc1ncnc2c1cnn2-c1ccccc1		88	79	88	83	99		91		
